Source: PubChem
TEAD-YAP inh = TEAD-YAP interaction inhibition, primary screen, TEAD-YAP interaction inhibitor project, luminescence, HEK-TIYL cells | TEAD-Gal4/YAP UAS-luciferase luminescence | inhibition, % at 9.12 µM | 640,000 tested, 1.4% active | AID 1259422, 2018; in the data active = inhibition above about 32%
GPR151 ag = activators of human GPR151, primary screen, cell-based, PathHunter beta-arrestin, luminescence. PathHunter beta-arrestin GPR151 cells. 650,000 tested, 1% active. G-protein coupled receptor 151 (Homo sapiens), Q8TDV0. activation, % at 11.2 µM. AID 1508602, 2020; in the data active = activation above about 4.9%
MITF primary = MITF inhibitors, primary screen, biochemical, AlphaScreen, human; AlphaScreen MITF homodimerization, bead proximity signal; inhibition, % at 2.6 µM; 650,000 tested, 0.91% active; AID 1259374, 2018; in the data active = inhibition above about 50%
FBW7 activator = FBW7 E3 ligase activators, primary screen, biochemical, AlphaScreen, human | 650,000 tested, 0.13% active | AlphaScreen FBW7–phospho-cyclin E peptide binding, activator screen | AID 1259310, 2017 | F-box/WD repeat-containing protein 7 (Homo sapiens), Q969H0 | normalized activity (activation), % at 26.1 µM; in the data active = normalized activity above about 1.9%;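 also: purified mutant Fbw7 with reduced substrate affinity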
Target sequence (Q969H0 whole entry, looked up): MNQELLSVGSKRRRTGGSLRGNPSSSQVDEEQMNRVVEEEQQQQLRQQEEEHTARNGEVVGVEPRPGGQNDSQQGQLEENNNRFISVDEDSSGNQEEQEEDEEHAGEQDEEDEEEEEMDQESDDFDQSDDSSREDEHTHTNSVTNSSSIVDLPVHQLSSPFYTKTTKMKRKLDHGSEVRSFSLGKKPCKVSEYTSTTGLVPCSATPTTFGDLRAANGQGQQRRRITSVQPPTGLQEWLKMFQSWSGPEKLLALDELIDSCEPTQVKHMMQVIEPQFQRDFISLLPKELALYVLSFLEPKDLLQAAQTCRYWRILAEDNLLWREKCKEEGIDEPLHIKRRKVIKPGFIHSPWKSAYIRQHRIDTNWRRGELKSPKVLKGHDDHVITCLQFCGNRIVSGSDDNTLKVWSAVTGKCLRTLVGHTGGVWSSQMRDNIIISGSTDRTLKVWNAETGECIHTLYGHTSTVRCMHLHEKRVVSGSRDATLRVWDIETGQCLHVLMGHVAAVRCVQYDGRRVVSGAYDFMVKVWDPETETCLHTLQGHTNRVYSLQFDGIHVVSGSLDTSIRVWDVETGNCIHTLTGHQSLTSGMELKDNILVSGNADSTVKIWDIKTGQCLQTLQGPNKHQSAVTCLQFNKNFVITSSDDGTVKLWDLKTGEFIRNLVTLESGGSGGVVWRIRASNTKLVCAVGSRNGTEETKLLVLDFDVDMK
GPR151 conf act = GPR151 activators, triplicate retest, confirmation, cell-based, PathHunter beta-arrestin, luminescence | 6,700 tested, under 10 active | shares compounds with GPR151 ag | activation, % at 11.2 µM | GPR151 PathHunter beta-arrestin cells, 90 min; % of EA-reagent control over plate median;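 active = mean percent activation across replicates above the confirmation screen cutoff of 4.91%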
GPR119 ag = GPR119 activators in beta-arrestin cells, counter-screen for GPR151 activator project, cell-based, PathHunter beta-arrestin, luminescence, triplicate; activation, % at 11.2 µM; AID 1508611, 2020; 6,700 tested, 0.3% active; shares compounds with GPR151 ag; 90 min; 0 = compound-well median, 100 = enzyme-acceptor control;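 active = mean percent activation in the counterscreen above 29.09%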;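 also: counterscreen on off-target GPR119 to flag nonselective hits from the GPR151 activator screen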
Hits are given with their value; 0 = inactive; - = not tested or not shown. An excerpt weighted towards active compounds, which were near 3.5% of everything screened.

SMILES | TEAD-YAP inh | GPR151 ag | MITF primary | FBW7 activator | GPR151 conf act | GPR119 ag
O=C(O)CCC/C=C\C[C@H]1[C@@H](/C=C/[C@@H](O)CCc2ccccc2)[C@H](O)C[C@H]1O | - | 0 | 0 | - | - | -
COc1cc(-c2cn[nH]c2)cc2c(=O)[nH]c(C3COc4ccc(C)cc4C3)nc12 (stereo unspecified) | 0 | 5.6 | 0 | 0 | 0 | 0
CC(=O)COc1ccc2c(oc(=O)c3ccccc32)c1C | 0 | 7.0 | 0 | 0 | 0 | 0
CCOC(=O)c1c(NC(=S)NC(=O)N(C)C)sc(C)c1-c1cccs1 | 0 | 5.1 | 0 | 0 | 0 | 0
COc1cccc2cc(C(=O)/C=C/c3cccc(F)c3)c(=O)oc12 | 0 | 5.4 | 0 | 0 | 0 | 0
COc1cccc(C(=O)NCc2n[nH]c(=S)n2-c2ccc([N+](=O)[O-])cc2)c1 | 0 | 0 | 0 | 0 | - | -
COc1ccc(C(=O)Nc2ccnn2C2CCN(C(=O)C3CCOC3)CC2)cc1 (stereo unspecified) | 0 | 5.8 | 0 | 0 | 0 | 0
O=C(NCCCc1ccccc1)C1CCN(C(=O)N2CCOc3ccccc32)CC1 | 0 | 6.1 | 0 | 0 | 0 | 0
O=C(Nc1nnc(-c2ccccc2)o1)c1ccc([N+](=O)[O-])s1 | 0 | 0 | 0 | 0 | - | -
COCc1cc(C)nc2oc(C(=O)c3ccccc3)c(N)c12 | 0 | 5.7 | 0 | 0 | 0 | 0
COC(=O)c1nnn(-c2nonc2N)c1CN1CC(C)OC(C)C1 (stereo unspecified) | 0 | 0 | 0 | 0 | - | -
CC(=O)N1CCN(c2nc3nonc3nc2NCc2ccccc2)CC1 | 0 | 0 | 0 | 0 | - | -
C=CCn1c(=NC(=O)CN2C(=O)CCC2=O)sc2cc(C)ccc21 | 0 | 0 | 0 | 0 | - | -
COc1ccc(C(=O)Nc2ccnn2C2CCN(Cc3cn(C)nc3C)CC2)cc1 | 0 | 5.6 | 0 | 0 | 0 | 0
COc1ccc(/C=C2/Sc3ccc(C(=O)NC(C)(C)C)cc3NC2=O)cc1 | 0 | 0 | 0 | 0 | - | -
CCn1ccnc1CN(C)Cc1ccc(OCC(O)CN2CCc3ccccc3C2)cc1 (stereo unspecified) | 0 | 10.1 | 0 | 0 | 0 | 0
COc1cccc2c(SCC(=O)N/N=C/c3ccc(O)cc3O)cc(C)nc12 | 0 | 0 | 0 | 0 | - | -
COc1ccc(C2C(C(=O)Nc3ccccc3OC)c3ccccc3C(=O)N2C2CCCCC2)cc1 (stereo unspecified) | 0 | 0 | 0 | 0 | - | -
C/C(=N\N=c1/sc2ccccc2n1C)c1ccc(N2CCOCC2)cc1 | 0 | 0 | 0 | 0 | - | -
O=C(NCCc1ccc(O)cc1)c1ccnc(-c2ccccc2)c1 | 0 | 0 | 0 | 0 | - | -
Cc1ccc(CSc2nc3ccccc3c(=O)n2CC2CCCO2)cc1 (stereo unspecified) | 0 | 0 | 0 | 0 | - | -
O=C(CCCc1ccccc1)Nc1ccnn1C1CCN(C2CCCC2)CC1 | 0 | 0 | 0 | 0 | - | -
O=C(Nc1cccnc1)c1cccs1 | 39.9 | 8.9 | 0 | 0 | 0 | 0
CCOC(=O)C1=C(C)Nc2nc(SCc3cccnc3)nn2C1c1ccc(OC)cc1 (stereo unspecified) | 0 | 8.0 | 0 | 0 | 0 | 0
COC(=O)CCC(=O)Nc1ccc(OC)c(Cl)c1 | 0 | 6.0 | 0 | 0 | 0 | 0
SMILES | TEAD-YAP inh | GPR151 ag | MITF primary | FBW7 activator | GPR151 conf act | GPR119 ag
C/C(CCC(=O)OC[C@H]1O[C@H](C#Cc2ccccc2)C=C[C@@H]1Oc1ccc(C)cc1)=N\O[C@H](C)CN1CCCc2nc(C)c(C)cc21 | - | 7.0 | 0 | 0 | 0 | 0
CC(=O)CC(=O)c1ccc(C(C)C)cc1 | 0 | 0 | 0 | 0 | - | -
CCN(CC)C(=O)C1CCCN(c2ccc([N+](=O)[O-])cc2S(=O)(=O)N2CCCC2)C1 (stereo unspecified) | 0 | 7.0 | 0 | 0 | 0 | 0
O=C(c1ccccc1)N1CCN(Cc2ccc([N+](=O)[O-])cc2)CC1 | 0 | 0 | 0 | 0 | - | -
c1ccc(CSc2nncn3c2cc2sccc23)nc1 | 0 | 0 | 0 | 0 | - | -
O=C(CSc1nnc2ccc(-c3ccc(Cl)cc3)nn12)N1CCCc2ccccc21 | 0 | 0 | 0 | 0 | - | -
CCN(CC)C(=O)c1sc(NC(=O)c2ccco2)c(C(=O)OC(C)C)c1C | 0 | 0 | 0 | 0 | - | -
CCCCCn1c(=O)c2c(nc3n(Cc4ccc(OC)cc4)c(C)cn23)n(C)c1=O | 0 | 4.9 | 0 | 0 | 0 | 0
